Source: PubChem BioAssay AID1851 (National Center for Advancing Translational Sciences (NCATS), 2009)
About 4,000 (25%) of roughly 16,000 compounds were called active. Roughly 26% stayed inconclusive and do not appear here. The list is a sample of the results. Values without a mark were called inactive. Calls follow the shape of the dose curve; as a rule, active = well fitted curve in the direction sought with a large enough effect; inconclusive = small, poorly fitted or top-dose-only effect, or effect the other way; inactive = no such curve, though single readings can be large or run the other way.

Target: Cytochrome P450 2C9 (Homo sapiens) (UniProt P11712)
Sequence (P11712 whole entry, looked up): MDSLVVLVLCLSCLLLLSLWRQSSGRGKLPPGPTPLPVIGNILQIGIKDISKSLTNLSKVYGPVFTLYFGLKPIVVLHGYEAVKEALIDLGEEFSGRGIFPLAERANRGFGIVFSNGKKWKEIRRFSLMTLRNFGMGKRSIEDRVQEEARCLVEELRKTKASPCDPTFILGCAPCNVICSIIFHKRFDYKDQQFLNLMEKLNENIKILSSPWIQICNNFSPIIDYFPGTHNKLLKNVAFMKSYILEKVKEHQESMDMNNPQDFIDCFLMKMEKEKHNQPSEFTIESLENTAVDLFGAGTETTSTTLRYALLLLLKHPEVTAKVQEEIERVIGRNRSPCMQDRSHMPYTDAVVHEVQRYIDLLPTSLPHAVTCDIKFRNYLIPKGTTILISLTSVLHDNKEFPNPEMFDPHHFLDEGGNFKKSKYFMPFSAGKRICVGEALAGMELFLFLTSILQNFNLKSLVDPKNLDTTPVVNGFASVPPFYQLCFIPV
Test: Cytochrome panel assay with activity outcomes
Conditions: recombinant CYP, pro-luciferin dealkylation, luminescence, p450-cyp2c9; series mostly up to 57.1 µM; activity, negative = inhibition: at the top concentration
% is scaled to controls: 0 for no effect and ±100 for the full control effect.

| SMILES | AC50 | activity, negative = inhibition |
| --- | --- | --- |
| c1ccc2c(c1)oc1c(NCCCn3ccnc3)ncnc12 | 0.447 µM (active) |  |
| Cc1noc(NC(=O)Nc2ccccc2F)c1C#N |  | -5.47% [at 11.4 µM] |
| CCCCOc1ccc(S(=O)(=O)Nc2cccnc2)cc1 | 1.26 µM (active) |  |
| CC(=O)N1CCC2(CC1)CN(c1ccccc1)C2 |  | -15% |
| CCn1c2ccccc2c2cc(N=C3SC(CC(=O)Nc4ccccc4)C(=O)N3C)ccc21 (stereo unspecified) | 0.126 µM (active) |  |
| CC1(C)S[C@@H]2[C@H](NC(=O)[C@@H](NC(=O)N3CCNC3=O)c3ccccc3)C(=O)N2[C@H]1C(=O)O |  | -10.6% [at 25.6 µM] |
| CCCCNC(=O)[C@@H]1Cc2ccccc2N1C(=O)[C@H](N)CC | inactive |  |
| CCC(C)(C)n1nnnc1C(c1ccc(C)cc1)N1CCC(C)CC1 (stereo unspecified) | 28.2 µM (active) |  |
| CCc1cc2c(nc1CC)CCN(CC/C(C)=N/OCC[C@@H]1C=C[C@H](OC(C)=O)[C@H](COC(C)=O)O1)C2 |  | -1.15% [at 11.4 µM] |
| Cc1nnsc1SC(C)C(=O)O (stereo unspecified) |  | -4.21% |
| CCN(CC)CCCNC(=O)CC1Sc2ccccc2NC1=O (stereo unspecified) |  | -23.3% |
| CCOC(=O)c1cnc(N(C)C)nc1SC(=N)N |  | -5.38% [at 11.4 µM] |
| CN(C)CC[C@H](c1ccc(Cl)cc1)c1ccccn1 |  | 17.3% |
| NC(=O)CCCC1=NS(=O)(=O)c2ccccc2N1 |  | -18.2% |
| C/C(CCC(=O)OC[C@@H]1O[C@H](C#Cc2ccccc2)C=C[C@@H]1Oc1ccc(C)cc1)=N/O[C@@H](C)c1cn([C@H](CO)Cc2ccccc2)nn1 | 3.16 µM (active) |  |
| COC(=O)c1c(NC(=O)c2ccco2)sc2c1CCC2 | 2.82 µM (active) |  |
| CCC/C=C(\CCC)C(NS(=O)(=O)c1ccc(C(F)(F)F)cc1)c1ccc(-c2ccccc2)cc1 (stereo unspecified) |  | -29.2% |
| CCC/C=C(\CCC)C(NS(=O)(=O)c1ccc(C(F)(F)F)cc1)c1ccc(C(=O)OC)cc1 (stereo unspecified) | 3.16 µM (active) |  |
| Cc1cccc(N2CCN(CC(=O)Nc3ccc(-n4cnnn4)cc3)CC2)c1C |  | -11.3% |
| Cc1ccc(/C=C/c2ccc(=O)n(Cc3ccc(Cl)cc3Cl)n2)cc1 | 3.16 µM (active) |  |
| Cc1nc2ccccc2n1CC(=O)N/N=C\C=C\c1ccccc1 | 7.08 µM (active) |  |
| C[n+]1cc2c3c(ccc2c2ccc4cc5c(cc4c21)OCO5)OCO3 |  | -18.7% |
| O=C(NCCCN1CCN(Cc2ccccc2)CC1)C1CCN(S(=O)(=O)N2CCCC2)CC1 |  | -14.5% |

| SMILES | AC50 | activity, negative = inhibition |
| --- | --- | --- |
| FC(F)(F)c1ccccc1-c1cc(NCc2cccnc2)ncn1 |  | 16.9% [at 2.29 µM] |
| NC(=S)c1ccc[n+]([C@@H]2O[C@@H](COP(=O)([O-])OP(=O)(O)OC[C@@H]3O[C@@H](n4cnc5c(N)ncnc54)[C@@H](OP(=O)(O)O)[C@H]3O)[C@@H](O)[C@H]2O)c1 |  | -19.2% |
| O=C(Cc1ccccc1)NC(NC(=S)Nc1cc(Cl)ccc1Cl)C(Cl)(Cl)Cl (stereo unspecified) | 0.562 µM (active) |  |
| COc1cc(C(=O)OC(C)C(=O)Nc2ccc3c(c2)OCO3)ccc1OCc1c(C)noc1C (stereo unspecified) | 11.2 µM (active) |  |
| CN(C)/C(CN1CCN(C=O)CC1)=C1\N=C(c2ccccc2)OC1=O |  | 0.0977% |
| CCN(CC)C(=O)C1CC(=O)N(c2ccc(OC)cc2)C1c1ccc(OC)cc1 (stereo unspecified) |  | -35.3% |
| CCOC(=O)Nc1ccc2c(c1)N(C(=O)CCN1CCN(C)CC1)c1ccccc1S2 |  | 2.16% |
| COc1ccc(-c2cc(C(F)(F)F)n3nc(C(=O)NCc4ccco4)c(Cl)c3n2)cc1 | 0.398 µM (active) |  |
| CN(C)S(=O)(=O)c1ccc(NC(=O)COC(=O)c2ccccn2)cc1 | 10 µM (active) |  |
| COc1ccccc1CCn1c(=O)c(CCc2ccccc2)nc2cncnc21 | 7.94 µM (active) |  |
| O=C(O)C1(C(=O)O)CCN(S(=O)(=O)c2ccccc2)CC1 |  | -9.03% [at 11.4 µM] |
| CCC(C(=O)NC(C)(C)C)N(C(=O)Cn1nnc(-c2cccs2)n1)c1cnc2ccccc2c1 (stereo unspecified) | 2.82 µM (active) |  |
| NC(=O)C1(N2CCCCC2)CCN(C(=O)c2cccn3c(=O)c4cc(Cl)ccc4nc23)CC1 | 3.98 µM (active) |  |
| O=C(O)c1ccccc1-c1ccccc1C(=O)Nc1ccc2c(c1)Cc1cc(F)ccc1-2 | 2.51 µM (active) |  |
| COC(=O)N1CCC2(CCN(C(=O)Nc3ccc(OC)cc3)CC2)CC1 |  | -9.69% |
| CN(C)CCCNC(=O)c1cc2c3ccccc3n(C)c2s1 | inactive |  |
| COc1cccc(Cn2c(=O)c(-c3ccc(Cl)cc3)nc3cnc(N4CCNCC4)nc32)c1 | 12.6 µM (active) |  |
| Nc1nc(=O)c2[nH]cnc2n1O |  | -5.05% [at 11.4 µM] |
| C[N+]1(NCC[N@@+]2(C)CCc3ccccc3C2)CCCCC1 |  | 5.5% [at 11.4 µM] |
| CC1(C)C(=O)C(c2ccccc2)=C2CN3C(=O)N(CCc4ccccc4)C(=O)C3(Cc3ccc(C(F)(F)F)cc3)C=C21 (stereo unspecified) |  | -3.37% |
| CN1CCc2c(sc3c2c(=O)n(-c2ccccc2)c2nncn32)C1 |  | 1.25% |
| O=C(Nc1ccccc1)N1CCC2(CC1)CCN(C(=O)c1cnccn1)CC2 |  | 12.7% |
| CC1(C)Cc2c(sc3nc(-c4ccccc4)n(N)c(=O)c23)CO1 | 12.6 µM (active) |  |

| SMILES | AC50 | activity, negative = inhibition |
| --- | --- | --- |
| C[N+](C)(N)CCC[N+](C)(C)N |  | 15.9% [at 11.4 µM] |
| CCN(CC)S(=O)(=O)N1CCC(C(=O)NCc2ccc(C)cc2)CC1 |  | -7.02% |
| C[C@@H]1NCC[C@H](CC(=O)O)[C@H]1CC(=O)O |  | -13.5% [at 11.4 µM] |
| CCC(Sc1nc2cc3c(cc2c(=O)n1Cc1ccco1)OCO3)C(=O)Nc1cccc(OC)c1 (stereo unspecified) | 2 µM (active) |  |
| OCCn1cnc2c(SCc3ccccc3)ncnc21 |  | 12.5% [at 11.4 µM] |
| CCOC(=O)C(C)Sc1ncc(OC)c(Sc2ccc(Cl)cc2)n1 (stereo unspecified) | 2.51 µM (active) |  |
| COC(=O)c1cc(=O)[nH]c(=O)[nH]1 |  | 3.6% [at 11.4 µM] |
| CSc1ccc(NC(=O)Nc2cc(C)ccn2)cc1 |  | -15.6% [at 11.4 µM] |
| CC[N+](C)(CC)CCN1C(=O)c2ccccc2S1(=O)=O |  | -0.798% [at 11.4 µM] |
| C=CCn1c(COc2ccccc2)nnc1SCC(=O)N/N=C/c1ccc(C)cc1 | 11.2 µM (active) |  |
| COc1ccc(CN2C(=O)CN(C3CCCCCC3)C(=O)C2c2ccc(OC)c(OC)c2)cc1 (stereo unspecified) | 11.2 µM (active) |  |
| O=S(=O)(C=C(c1ccccc1)c1ccccc1)c1ccccc1 | 7.08 µM (active) |  |
| Cc1ccc(C(=O)ON=C2CCN(S(=O)(=O)c3ccccc3)CC2)cc1 |  | 13.9% |
| Cc1noc(C)c1-c1ccc2ncnc(N3CCOCC3)c2c1 |  | 7.24% [at 2.29 µM] |
| N[C@@]1(C(=O)O)CN[C@H](C(=O)O)C1 |  | 2.03% |
| C#CCSc1nc(Cc2ccc(Cl)cc2)nc2ccccc12 | 2.82 µM (active) |  |
| CC(=O)NCCNc1nc(-c2ccccc2C(F)(F)F)nc2ccccc12 |  | 5.47% [at 2.29 µM] |
| COC(=O)[C@H]1C[C@@H]1[C@H](NC(=O)c1cccnc1)c1ccccc1 |  | -10.7% |
| Cc1ccc(C2NC(c3ccc(C)cc3)C(C)C(=NO)C2C)cc1 (stereo unspecified) | 6.31 µM (active) |  |
| O=C(O)c1cccnc1C(=O)O |  | 1.96% |
| N[C@@H](CSCc1ccc(I)cc1)C(=O)O |  | 12.7% [at 11.4 µM] |
| C/C(=N\O)c1ccc2[nH]ccc2c1 |  | -8.4% |
| C[C@@H](C(=O)O)c1ccc(C[C@@H]2CCCC2=O)cc1 |  | -13.5% |

| SMILES | AC50 | activity, negative = inhibition |
| --- | --- | --- |
| CN(C)c1ncnc2ccc(-c3ccccc3C#N)cc12 |  | -7.24% [at 2.29 µM] |
| CO[C@]1(NC(=O)C2SC(=C(C(N)=O)C(=O)O)S2)C(=O)N2C(C(=O)O)=C(CSc3nnnn3C)CS[C@H]21 (stereo partly specified) |  | 20.1% [at 25.6 µM] |
| c1ccc(C[n+]2cccc(-c3cc4ccccc4[nH]3)c2)cc1 |  | -9.64% [at 11.4 µM] |
| O=C(Cc1cccc2ccccc12)N/N=C/c1ccc(Sc2nc3ccccc3s2)o1 | 0.282 µM (active) |  |
| CC(C)(C)c1ccc(OCC(=O)NNC(=O)Cc2cccs2)cc1 |  | 28.7% |
| CCN1C(=O)/C(=C2\SC(=S)N(CCCOC)C2=O)c2ccccc21 | 0.794 µM (active) |  |
| O=C(c1ccccc1)[C@H](Nc1ccc2ccccc2c1)c1ccccc1 |  | -6.81% [at 11.4 µM] |
| Cc1ccc(S(=O)(=O)O[C@H]2C[C@@H](C(C)(C)C)CC[C@@H]2c2ccccc2)cc1 |  | 5.88% [at 11.4 µM] |
| Cc1nc2cnc(N3CCNCC3)nc2n(-c2ccccc2)c1=O |  | 11.8% |
| NS(=O)(=O)c1cc(C(=O)O)cc(N2CCCC2)c1Oc1ccccc1 |  | 2.98% [at 25.6 µM] |
| COc1cc(-c2nc3ccccn3c2/N=C/c2ccccc2)ccc1O | 14.1 µM (active) |  |
| CC(C)CN1CCC2(CC1)CCN(C(=O)c1ccncc1)CC2 |  | 4.6% |
| Clc1ccccc1-c1nc(NCCN2CCOCC2)c2ccccc2n1 |  | 24.6% [at 2.29 µM] |
| COc1ccc(CNc2ccnc(-c3ccccc3OC)n2)c(OC)c1 |  | 14.7% [at 2.29 µM] |
| COc1cccc(CNc2ccc(F)c(Cl)c2)c1O | 2.82 µM (active) |  |
| Cc1ccccc1C(=O)Nc1ccc(C(=O)NNC(=O)CCCOc2ccc(Cl)cc2Cl)cc1 |  | -26.9% |
| COc1cc2c(c(O)c1OC)C(=O)C(OC)CCC2 (stereo unspecified) |  | 18.1% |
| O=C1NC(=O)[C@@](Cc2ccccc2)(c2cccnc2)N1 |  | -6.71% [at 11.4 µM] |
| COc1ccc(C(=O)N2CCC3(CCCN(Cc4ccccc4OC)C3)CC2)cc1 |  | -18.1% |
| C[C@@H](C(=O)O)/C(=C/c1ccc2c(c1)OCO2)C(=O)O | 2.51 µM (active) |  |
| CCCC(=O)NCCc1c2n(c3ccc(OC)cc13)Cc1ccccc1-2 | 1.26 µM (active) |  |
| COc1cc2nc(N3CC=[N+](C(=O)c4ccco4)CC3)nc(N)c2cc1OC |  | -8.49% |
